# Test results published in the supplement of paper PMC6555819.
# Key:
# Assay in all cases: PBM binding z-score (relative to random genomic background probes); higher = stronger binding; sequences stand for … in GC…GCGATTGACAGCGTAGAATGAAGG
# [1] = test system: PPARg:RXRa DBDmut IVT, anti-RXR (DBD mutation: RXRa K156A/R161A, NR concentration 270 nM, RXRa partner concentration 90 nM)
# Procedure, shortened: (§1)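 On custom Agilent 4×180K arrays, double-stranded probes with 34-nt variable regions carried direct-repeat seeds, single-nucleotide variants, half-site ablations or random human genomic background. Ligand-free nuclear receptor dimers were applied for 1 h, and binding was read with antibodies against each partner (one per run). Binding z-scores come from regression-normalized fluorescence, with the random background probes as reference.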
# [2] = test system: PPARg:RXRa IVT, anti-PPARg (NR concentration 270 nM, RXRa partner concentration 90 nM)
# Procedure, shortened: as §1
# [3] = test system: PPARg DBDmut:RXRa IVT, anti-PPARg (DBD mutation: PPARg1 K132A/R137A, NR concentration 270 nM, RXRa partner concentration 90 nM)
# Procedure, shortened: as §1
# [4] = test system: PPARg DBDmut IVT, anti-PPARg (DBD mutation: PPARg1 K132A/R137A, NR concentration 270 nM)
# Procedure, shortened: as §1
# [5] = test system: PPARg homodimer (NR concentration 180 nM)
# Procedure, shortened: as §1
# [6] = test system: PXR:RXRa (NR concentration 270 nM, RXRa partner concentration 90 nM)
# Procedure, shortened: as §1
# [7] = test system: PXR homodimer (NR concentration 270 nM)
# Procedure, shortened: as §1
# [8] = test system: RARa:RXR (NR concentration 270 nM, RXRa partner concentration 90 nM)
# Procedure, shortened: as §1
# [9] = test system: RARa homodimer (NR concentration 270 nM)
# Procedure, shortened: as §1
# [10] = test system: RARb:RXRa (NR concentration 270 nM, RXRa partner concentration 90 nM)
# Procedure, shortened: as §1
Sequence,PBM binding z-score [1],PBM binding z-score [2],PBM binding z-score [3],PBM binding z-score [4],PBM binding z-score [5],PBM binding z-score [6],PBM binding z-score [7],PBM binding z-score [8],PBM binding z-score [9],PBM binding z-score [10]
CGTCCAAGGTCATAGGATGTCAGTGAAGACAGAT,3.22,3.9,1.13,0.513,2.45,4.69,1.15,4.58,0.89,5.08
CTACCAAGGTGATCAAGGTCGTTGATTACTATTC,1.11,1.31,0.364,-0.201,0.492,2.22,1.77,1.33,0.0994,1.32
TCGATTAGGTTAGGGGCATTCAGAATGGCGTCGA,1.99,0.798,-0.691,0.33,1.07,0.603,0.447,0.692,0.352,1.57
AATCCAGGGTCACTAGGCCAGAGTAGGTACGAAT,3.69,5.76,1.17,1.11,2.8,3.49,0.164,4.74,0.405,4.36
CGTCCACGGTCAATGCTAGGTCAGTGAAAGCATT,0.573,1.02,-0.899,-1.45,0.415,0.201,-0.388,1.17,-0.504,3.16
TCGAGTAGGTTAGGGCCATTCAGAATGGCGTCGA,1.63,0.942,-0.334,0.0284,-0.315,0.054,-0.626,-0.18,-0.395,0.699
ACAGACAGGTGATGAAGGAAACTCAGGCTATCAT,-0.00583,0.186,0.678,0.42,0.36,-0.196,0.0696,0.162,0.228,0.275
CCTCGGAGGACAACAGGAGGTCGGAGCTGCCAGA,-0.0819,-0.232,-0.343,-1.52,-0.189,0.00803,-0.239,0.109,0.111,1.55
CTACCAAGGTGTACAAGGTCGTTGATTACTATTC,0.458,0.771,0.278,0.0269,0.61,1.61,1.18,1.47,0.124,0.901
GCTAACGGGTCAAAGGTTATAGCATGAATAGAAT,3.51,5.64,0.399,0.838,1.81,5.59,0.2,7.51,0.254,4.19
AGAAGGAGGGCAATGAGTTGATAGCACGGGTGGC,3.57,2.64,0.99,-0.352,0.922,1.39,4.17,0.2,0.815,1.92
CTCGAAAAGTCGGTTGAGGTGAGTATACGGATAA,-0.249,0.59,-0.0972,-0.5,0.0605,-0.0703,-0.0272,1.45,0.0114,0.371
TAGCCTAGGTGATGCGGGCCAGTATAGTGTCGGC,-0.174,0.433,-0.831,-0.995,-1,-0.852,-0.76,-0.959,-0.718,-0.225
AGTCAAAGTTCAGGACGAGGTATCGTAAAGCACG,-0.507,0.996,0.0216,0.419,1.39,2.32,1.4,2.06,0.462,4.09
TCTTCTAGATCAAGCAGGTTAAGAAAGCCTGAGT,1.76,0.683,0.767,0.698,0.504,0.69,0.108,0.523,-0.00815,0.276
CGTCCAAGGTCAGAGCGGTCAGTGAATGCCGAGT,2.63,2.2,-0.349,0.202,2.18,3.25,2.78,3.14,0.595,4.58
TGAATGAGGTTAAAGATCAGGCAACGTGGCGTCG,2.24,3.79,0.599,0.0672,0.811,1.83,0.118,2.92,-0.39,2.02
CGTCCAGGGTCATAGGAGGTCAGTGAAGACAGAT,1.75,3.92,0.473,-0.113,4.96,6.84,2.73,6.61,2.39,4.79
ATCTCTAGGTAAAGATAGTTCAGTGTATGCAAAT,1.71,1.89,0.591,1.15,1.3,1.32,0.866,1.11,0.968,0.53
GCTCTGAGGACAAGGTCAGAGCTTTGTCCGTAGA,0.898,1.09,-0.229,-0.596,0.274,2,-0.088,2.88,-0.844,3.61
CAAACTATGTCAAAGGTCAAAGTCGAGCCAACCA,5.12,6.61,1.88,0.733,3.54,5.93,1.52,7.09,2.38,5.1
CGTCCAAGGTCATGGTCAGTGAAAGAGACTCGAA,3.19,3.62,0.127,0.155,3.09,3.98,0.701,4.83,1.11,5.11
CTCGAAAGGTCGGTTGAGTTGAGTATACGGATAA,0.55,0.513,0.723,0.673,1.04,3.89,0.374,1.81,0.0679,2.71
CTAACTAGGTCAGAACAGGACAGTGAAGGATGAT,7.81,7.46,1.78,0.779,1.28,0.958,0.15,0.805,0.43,2.94
